# An excerpt weighted towards active compounds, which were near 12% of everything screened.
# Sfp inh: qHTS Assay for Inhibitors of Bacillus subtilis Sfp phosphopantetheinyl transferase (PPTase); 4'-phosphopantetheinyl transferase ffp (Bacillus subtilis), Q9F4F7; Potency, µM, for inactives: largest response in the series, negative = inhibition, usual class: inhibitors; AID 1490, 2009; 310,000 compounds, 3.5% hits; Biochemical Sfp PPTase activity, qHTS;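 also: the enzyme is Sfp with the accession as filed and its product quenches rhodamine fluorescence; 0% = enzyme reaction without inhibitor and -100% = no enzyme wells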
#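 Compounds were incubated with enzyme (final 15 nM) for 15 min at room temperature before substrate addition started the reaction. Fluorescence at 525 nm excitation, 598 nm emission was recorded immediately and after 30 minutes.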
# G9a inh: qHTS Assay for Inhibitors of Histone Lysine Methyltransferase G9a | Histone-lysine N-methyltransferase EHMT2 (Homo sapiens), Q96KQ7 | G9a H3K9 monomethylation, AlphaScreen, 2 h | Potency, µM (titrated, usually from 102 µM), inactives show at the top dose activity, negative = inhibition, actives largely listed as inhibitors | 350,000 compounds, 8.8% hits | AID 504332, 2011; also: % is scaled to controls: 0 for no effect and ±100 for the full control effect; nearly all actives have a fitted effect of over 75% in size
#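 Chemiluminescent proximity detection of H3K9 monomethylation, read after 10 min bead incubation in the dark. Reaction: 20 nM G9a, 500 nM biotin-H3K9 peptide, 20 uM SAM cofactor, 2 h, room temperature, following 15 min enzyme-compound preincubation.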
# HP1b binding inh: HTS for Inhibitors of HP1-beta Chromodomain Interactions with Methylated Histone Tails | AlphaScreen HP1-beta / biotin-H3K9me3 peptide binding | 390,000 compounds, 0.56% hits | Potency, µM (titrated, usually from 114 µM), for the others: at the highest dose activity change, negative = inhibition, usual class: inhibitors; also: nearly all actives have a fitted effect of over 70% in size
#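 HP1-beta protein (50 nM final) preincubated 30 min at room temperature with biotinylated H3(1-18)K9me3 peptide (50 nM) in PBS pH 7.4, 0.01% Tween-20, then compound added for 30 min. AlphaScreen streptavidin donor/nickel chelate acceptor beads (10 ug/mL final), 30 min dark, luminescence read.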
# BAZ2B inh: qHTS Assay for Inhibitors of BAZ2B; Bromodomain adjacent to zinc finger domain protein 2B (Homo sapiens), Q9UIF8; AlphaScreen BAZ2B-H3K14Ac peptide displacement; Potency, µM (top dose mostly 114 µM), for inactives: at the top dose activity change, negative = inhibition, usual class: inhibitors; 360,000 compounds, 4.4% hits; AID 504333, 2011; also: % is scaled to controls: 0 for no effect and ±100 for the full control effect; nearly all actives have a fitted effect of over 60% in size
#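 BAZ2B 50 nM plus b-H3(5-23)K14Ac 50 nM, PBS pH 7.4/0.01% Tween-20, 30 min RT; compound added (max 110 uM), 30 min RT; streptavidin donor/Ni-chelate acceptor beads 10 ug/mL final, 20 min dark; AlphaScreen read.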
# JMJD2A Tudor: qHTS Assay for Inhibitors of JMJD2A-Tudor Domain | Lysine-specific demethylase 4A (Homo sapiens), O75164 | AlphaScreen JMJD2A-Tudor / H3K4me3 peptide binding | Potency, µM (series often up to 114 µM), for the others: top-dose activity change, negative = inhibition, most hits filed as inhibitors | 390,000 compounds, 4.4% hits; also: % is scaled to controls: 0 for no effect and ±100 for the full control effect; nearly all actives have a fitted effect of over 50% in size
# Target sequence (O75164 whole entry, looked up, the tested form may be a part): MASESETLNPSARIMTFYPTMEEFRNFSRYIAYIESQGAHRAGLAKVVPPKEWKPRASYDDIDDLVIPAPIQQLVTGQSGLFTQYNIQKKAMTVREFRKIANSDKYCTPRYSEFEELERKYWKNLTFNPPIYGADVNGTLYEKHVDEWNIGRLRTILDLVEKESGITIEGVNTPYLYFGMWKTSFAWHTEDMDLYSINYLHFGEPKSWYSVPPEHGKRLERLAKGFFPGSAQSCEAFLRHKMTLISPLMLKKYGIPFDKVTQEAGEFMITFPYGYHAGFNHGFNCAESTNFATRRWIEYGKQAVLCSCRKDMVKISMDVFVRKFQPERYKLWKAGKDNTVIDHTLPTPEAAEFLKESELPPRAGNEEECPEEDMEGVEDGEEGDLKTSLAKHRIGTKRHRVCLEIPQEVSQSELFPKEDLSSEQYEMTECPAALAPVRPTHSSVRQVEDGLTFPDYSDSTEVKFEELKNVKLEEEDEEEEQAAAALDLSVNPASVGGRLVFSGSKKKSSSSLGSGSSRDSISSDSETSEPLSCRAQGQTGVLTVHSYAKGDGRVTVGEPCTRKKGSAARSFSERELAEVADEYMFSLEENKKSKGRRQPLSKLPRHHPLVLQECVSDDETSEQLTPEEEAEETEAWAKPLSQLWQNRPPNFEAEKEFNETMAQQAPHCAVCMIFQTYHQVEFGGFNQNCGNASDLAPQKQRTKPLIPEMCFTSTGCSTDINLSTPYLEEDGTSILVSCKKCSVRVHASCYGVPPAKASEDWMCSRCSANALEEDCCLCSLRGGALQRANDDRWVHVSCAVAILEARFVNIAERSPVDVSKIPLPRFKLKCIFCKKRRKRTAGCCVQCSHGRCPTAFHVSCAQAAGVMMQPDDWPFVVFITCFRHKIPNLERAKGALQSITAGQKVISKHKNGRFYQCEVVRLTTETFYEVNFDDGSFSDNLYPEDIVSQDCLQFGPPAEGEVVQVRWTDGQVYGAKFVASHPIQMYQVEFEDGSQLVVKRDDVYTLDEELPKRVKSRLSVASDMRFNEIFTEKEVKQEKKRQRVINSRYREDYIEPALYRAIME
# * = called active by the depositor; u = inconclusive; x = no result shown; [ ] = another dose, or the depositor's remark. Calls follow the shape of the dose curve; as a rule, active = well fitted curve in the direction sought with a large enough effect; inconclusive = small, poorly fitted or top-dose-only effect, or another doubt; inactive = no such curve, though single readings can be large; an effect the other way counts as inactive or inconclusive. Potency is read from the fitted curve at half-maximal effect.
SMILES,Sfp inh,G9a inh,HP1b binding inh,BAZ2B inh,JMJD2A Tudor
O=C(O)CNC1=NCCC1,-3.4%,-14.2%[12.7 µM],x,-6.2%,x
COc1ccc(NC(=O)Cn2c(=O)n(-c3ccc(C)c(C)c3)c(=O)c3c(C)c(C)sc32)cc1,x,-3.4%[59 µM],51.3%,5.7%,0.7%
CC(C)c1cccc2c([Si](C)(C)C)c3c(nc12)-c1cccc(=O)n1C3,44.7µM*,x,x,x,x
Cc1ccc(Cc2cc(C)n[nH]c2=O)cc1,14.4%,0.7%,15.5%,-2.4%,1.4%
O=C(Nc1ccc2cn[nH]c2c1)c1c(Cl)cccc1Cl,39.8µM*,1.78µM*,1.1%,50.1µM*,u
COc1ccc(-c2nc(-c3cccc(C)c3)nc(N3CCN(C)CC3)c2C#N)cc1,10.9%,79.4µM*,9.4%,-7.1%[57.1 µM],-19.3%
Cc1cc(C)n2ncnc2n1,-0.4%,50.1µM*,27.3%,u,-3.2%
N#CCOC(=O)c1sccc1-n1cccc1,18.4%,5.3%[59 µM],4.7%,-6.0%,-7.5%
Cc1nc2ccc(NC(=O)COc3ccccc3C)cc2s1,31.6µM*,44.7µM*,28.6%,5.4%,-17.9%
Cc1ccccc1NC(=S)N1CCN(c2ccccc2C)CC1,22.0%,x,37.1%,9.8%,-10.3%
CC(=O)c1cccc(NC(=O)C2C3C=CC(C3=C(c3ccccc3)c3ccccc3)C2C(=O)O)c1 (centres undefined),13.8%,50.1µM*,6.3%,u,u
COc1cc(C#N)ccc1OCC(=O)NCc1cccs1,15.4%,-2.3%,20.3%,-11.3%,-8.2%
Cc1ccccc1NC(=O)Cn1nnc2sc3c(c2c1=O)CC(C)(C)OC3,4.2%,23.8%,-3.2%,-4.0%,-15.5%
Cc1ccc(Nc2nc(CSc3nnc(-c4ccccc4)n3C)cs2)cc1,-49.0%,u,u,u,u
CCOC(=O)N1CCC2(CC1)C(C#N)=C(N)Oc1c2c(C)nn1-c1cccc(Cl)c1,2.6%,u,-11.0%,50.1µM*,u
COC(=O)c1cc(=O)nc2sc(-c3cccs3)nn12,15.4%,1.7%[12.7 µM],30.2%,0.1%,-12.6%
Cc1ccc(NC2=C(C(=O)c3ccccc3)N(C)S(=O)(=O)c3ccccc32)cc1,-2.5%,22.8%[0.501 µM],u,25.1µM*,u
CCOC(=O)N1CCC(NC(=O)CCC(=O)N2CC(C)Oc3ccc(Cl)cc32)CC1 (centres undefined),17.5%,-2.4%[12.7 µM],28.2%,4.7%,0.8%
COC(=O)NNC(=S)Nc1ccc(Br)cc1,-10.9%,50.1µM*,68.8%,-10.7%,3.1%
CN(/N=C/C=C/c1ccccc1)c1cc(=O)n(C)c(=O)[nH]1,u,34.8%[59 µM],17.4%,-38.0%,u
CCCCN1C(=O)C(O)=C(C(C)=O)C1c1ccccc1 (centres undefined),5.5%,50.1µM*,6.7%,u,-27.2%
CC(=O)Nc1ccc(N=Nc2c(C)[nH]n(C(N)=S)c2=O)cc1,39.8µM*,44.7µM*,8.3%,-11.3%,-27.1%
COC(=O)C1=C(C)Nc2ccc(C)cc2S1,u,39.8µM*,u,39.8µM*,79.4µM*
O=C(Nc1ccccc1N1CCOCC1)c1ccccc1[N+](=O)[O-],17.0%,4.2%,35.4%,-32.6%,-5.4%
Cc1cc(C)c(-c2csc(NC(=O)COC(=O)c3ccc4c(c3)OCO4)n2)c(C)c1,-5.2%,-1.7%[59 µM],28.1%,-6.6%,-0.7%
CN(CCC1CCCCO1)C(=O)CCc1nnc(CCc2ccccc2)o1 (centres undefined),4.8%,x,24.7%,-2.0%,-0.7%
CCNc1nc(NCC)nc(N(CC)C(N)=S)n1,-29.7%,1.78µM*,-3.9%,-24.0%,-10.4%
O=C(COc1ccc(/C=N/NC(=O)c2ccncc2)cc1)Nc1ccc([N+](=O)[O-])cc1,25.7%,20.0%[59 µM],18.8%,-1.7%,u
O=C(Nc1ccc(Cl)c(S(=O)(=O)N2CCOCC2)c1)C1=NN(c2ccccc2)C(=O)CC1,x,x,7.1%,x,-28.8%
